# From PubChem BioAssay (NCI)
# About 83,000 compounds went through this panel and 20% of them were active in at least one assay; those are over-represented in the sample as a whole.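 Single-dose data. Exposure time 48 hours. Values below 10 considered active.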 Unmarked numbers belong to inactive results. Calls of active or inactive are those of the source.
# Experiments:
# Assay in all cases: NCI-60 one-dose screen, 48 h (100 = growth as untreated, 0 = no growth, -100 = all killed)
# Details in all cases: 10 µM unless noted
# [1] = test system: SR leukemia
# [2] = test system: OVCAR-8 ovarian
# [3] = test system: OVCAR-5 ovarian
# [4] = test system: OVCAR-4 ovarian
# [5] = test system: SK-OV-3 ovarian
# [6] = test system: IGROV1 ovarian
# [7] = test system: OVCAR-3 ovarian
# [8] = test system: HS 578T breast
# [9] = test system: NCI/ADR-RES ovarian
# [10] = test system: T-47D breast
# [11] = test system: BT-549 breast
# [12] = test system: MDA-MB-435 melanoma
# [13] = test system: SW-620 colon
# [14] = test system: MCF7 breast
# [15] = test system: HCT-116 colon
# [16] = test system: HCC-2998 colon
# [17] = test system: KM12 colon
SMILES,growth [1],growth [2],growth [3],growth [4],growth [5],growth [6],growth [7],growth [8],growth [9],growth [10],growth [11],growth [12],growth [13],growth [14],growth [15],growth [16],growth [17]
O=[N+]([O-])c1ccc(-c2cc3c(Nc4ccc(OCc5cccc(Cl)c5)c(Cl)c4)ncnc3s2)cc1,48.9%,53.4%,88.2%,41.1%,58.5%,76.8%,26.7%,82.1%,68.1%,58.9%,86.2%,74.3%,48.7%,44.1%,52%,102%,74%
Cc1c(Cl)cccc1NS(=O)(=O)c1ccccc1,113%,112%,92%,73.3%,105%,114%,100%,102%,104%,109%,105%,101%,106%,107%,104%,109%,116%
O=[N+]([O-])c1ccc(-c2cc3c(Nc4ccc(Cl)c(C(F)(F)F)c4)ncnc3s2)cc1,17%,10.1%,26.6%,11.1%,-11.5% (active),38%,5.57% (active),37.9%,2.94% (active),-6.08% (active),8.01% (active),5.4% (active),16.8%,3.55% (active),6.29% (active),19.2%,10.9%
O=C1c2cccc3c(-c4ccc(-c5nc6c7ccccc7c7ccccc7c6[nH]5)cc4)ccc(c23)C(=O)N1CCN1CCNCC1,5.99% (active),20.2%,108%,-23.2% (active),102%,72.4%,91.5%,108%,57.8%,67.5%,95.4%,100%,25.2%,-6.7% (active),-12.3% (active),85.5%,21.6%
CCCCN(Cc1ccc(C(=O)NO)cc1)C(=O)Nc1ccc(OCCCCCCCCCn2cc(CCCCC(=O)N[C@H](C(=O)N3C[C@H](O)C[C@H]3C(=O)NCc3ccc(-c4scnc4C)cc3)C(C)(C)C)nn2)cc1,12.9%,50.3%,96.8%,49.3%,53.9%,16.8%,3.45% (active),40.8%,97.3%,32.2%,42.2%,34.8%,30.7%,8.44% (active),20.9%,57.2%,22.1%
CC(=O)Nc1ccc(C(=O)/C=C/c2ccccc2)cc1,49.6%,75.1%,94.6%,99.9%,105%,77%,77.3%,98.8%,94.2%,74.9%,–,89.1%,90.4%,24.3%,1.2% (active),88.7%,22.8%
CC(C)(C)OC(=O)N1Cc2cc3ccccc3nc2C1CO (centres undefined),137%,92.2%,110%,96%,119%,92.7%,101%,102%,106%,103%,85%,88.1%,94.5%,90.7%,98.4%,–,106%
C=C1C(=O)O[C@H]2[C@H]1CC/C(COC(=O)/C=C\C(=O)NCc1ccc(Cn3c(=O)sn(-c4ccc(OC)cc4)c3=O)cc1)=C\CC[C@@]1(C)O[C@@H]21,-27.3% (active),4.05% (active),-86.8% (active),-77% (active),61.4%,-97.3% (active),-88.6% (active),-21.3% (active),-16% (active),-51.6% (active),-51.8% (active),-65.8% (active),-53.6% (active),-51.4% (active),-65.5% (active),-75.7% (active),-64.5% (active)
O=C(NCCOCCOCCOCCNC(=O)c1cc2c(o1)C(=O)c1ccccc1C2=O)NC12CC3CC(CC(C3)C1)C2,14.8%,1.25% (active),-69.9% (active),-72.8% (active),–,6.23% (active),-32% (active),-30.3% (active),8.9% (active),9.45% (active),-84.9% (active),-95.9% (active),-8.88% (active),-63.3% (active),3.1% (active),-67.6% (active),-1.07% (active)
CCn1c(Sc2nnc(NC(C)=O)s2)nc2c1c(=O)n(C)c(=O)n2C,98.1%,99.7%,90.3%,101%,–,98.2%,93.1%,86.2%,89.5%,93%,92.8%,98.1%,96.1%,94.8%,97%,92%,106%
Cc1c(C)c2c(c(C)c1NC(=O)/C=C\C(=O)O)CCC(C)(CCCC(C)CCCC(C)CCCC(C)C)O2 (centres undefined),9.98% (active),35.9%,87.6%,39.4%,54.6%,56.8%,43.2%,57.4%,43.1%,–,-58.5% (active),50.9%,–,51.2%,4.08% (active),79.8%,29.2%
COc1ccc(/C=C(\C#N)n2nnc3ccccc32)cc1,27%,19.6%,-13.4% (active),35.1%,–,7.84% (active),-66.4% (active),-0.28% (active),0.0544% (active),50.1%,21.6%,-40.1% (active),12.8%,9.96% (active),4.97% (active),-2.35% (active),1.79% (active)
COc1cc(-c2ccc(-c3ccc(C(=N)N)nc3)s2)cc(OC)c1OC,6.31% (active),57.2%,81%,60.9%,–,62.5%,-41.9% (active),64.4%,78.6%,66.2%,89.8%,37.1%,29.2%,-1.33% (active),0.952% (active),12.1%,49.1%
N=C(N)c1ccc(-c2ccc(-c3ccc(Cl)cn3)s2)cc1,6.63% (active),38%,52.2%,40%,–,14.4%,4.7% (active),63.2%,62.4%,55.4%,82.6%,-52.6% (active),-28.3% (active),-44.4% (active),-67.6% (active),-61.5% (active),1.88% (active)
CN(C)CCC(O)(Cc1ccccc1)c1ccccc1 (centres undefined),102%,105%,103%,110%,99.6%,113%,–,99.8%,109%,96.4%,–,91.8%,114%,110%,103%,87%,–
Cc1[nH]c(-c2nc3ccccc3[nH]2)c(C)c1C(=O)N1CCOCC1,98.6%,106%,98%,99.8%,–,99.4%,103%,90.4%,101%,99.1%,99%,99.7%,96.3%,93.3%,101%,97.9%,105%
